The results in this text go back to PubChem BioAssay (NCATS).

Inconclusive results are not listed. A call without a number means that no potency is given here. Values without a mark were called inactive. Activity calls are given as the source filed them. Calls follow the shape of the dose curve; as a rule, active = well fitted inhibition curve with a large enough effect; inconclusive = small, poorly fitted or top-dose-only effect; inactive = flat fitted curve, though single readings scatter. Where a SMILES comes first, the peptide text is derived from it. [ ]: non-standard residue; d: D form. ξ: configuration not given here. ξPhe(βξ-Me) = CC(c1ccccc1)C(N)C(=O)O; GABA = NCCCC(=O)O
Potency is read from the fitted curve at half-maximal effect.

This experiment in a line: P-glycoprotein substrates identified in KB-8-5-11 adenocarcinoma cell line, qHTS therapeutic library screen (AID 1346987). Also: nearly all actives have a fitted effect of over 65% in size. The note with it: KB-8-5-11 (P-gp overexpressing) viability, CellTiter-Glo, 72 h; series mostly up to 44.5 µM. The gist of the method: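 P-gp-mediated resistance screen: KB-8-5-11 cells treated 72 h with compounds in dose-response. CellTiter-Glo viability.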
Turning to `COc1ccc(CCO[C@@H]2CCCC[C@H]2N2CC[C@@H](O)C2)cc1OC`, the Potency result was “inactive”.

For the compound `Cc1cnc(NC(=O)Nc2cc(Br)c(C)cc2OCC2CNCCO2)cn1` (centres undefined), the Potency is 8.2 µM (active).

For the compound `O=S(=O)(NCC1CC1)c1ccc(Nc2nccc(N3CCCc4cc(O)ccc43)n2)cc1`, the Potency is 9.2 µM (active).

Consider `CC(C)c1ccc2c(c1)C(=O)CC1[C@@](C)(C(=O)O)CCC[C@]21C` (some centres undefined), for which the Potency entry was “inactive”.

As to `C=CC(=O)Nc1cc(Nc2ncc(Cl)c(-c3c[nH]c4ccccc34)n2)c(OC)cc1N(C)CCN(C)C`, the Potency is 5.17 µM (active).

As for `COc1ccc(/C=C/C(=O)O[C@@H]2[C@@H](O)[C@@H](O)[C@H](O[C@@H]3C=C(CO)[C@H]4[C@H](O[C@@H]5O[C@H](CO)[C@@H](O)[C@H](O)[C@H]5O)OC=C[C@H]43)O[C@H]2C)cc1O`, the Potency entry was “inactive”.

In the case of `COCCOc1cnc2ccn([C@H](C)c3nnc4c(F)cc(-c5cnn(C)c5)cn34)c(=O)c2c1`, the Potency result is “inactive”.

In the case of `COc1cc(C(=O)NC2CCN(C)CC2)ccc1Nc1ncc2c(n1)N(C1CCCC1)CC(F)(F)C(=O)N2C`, the Potency was 1.16 µM (active).

On to `CN(C)CCCCC(=O)Nc1ccc(NC(=S)NC(=O)c2ccc(C(C)(C)C)cc2)cc1`, for which the Potency is 13 µM (active).

`CCO[C@@H]1OC(=O)C[C@@H]1NC(=O)[C@@H]1CCCN1C(=O)[C@@H](NC(=O)c1ccc(N)c(Cl)c1)C(C)(C)C`: the Potency entry was “inactive”.

Consider `O=C1Nc2ccccc2C(O)(c2ccccc2)C1O` (centres undefined), for which the Potency result was “inactive”.

Consider `Cc1ccc(NC(=O)Nc2cc(C(F)(F)F)ccc2F)cc1Nc1ccc2c(c1)NC(=O)/C2=C\c1ccc[nH]1`, for which the Potency was 13 µM (active).

`C[S+](CC[C@H](N)C(=O)[O-])C[C@H]1O[C@@H](n2cnc3c(N)ncnc32)[C@H](O)[C@@H]1O` (some centres undefined): the Potency result was “inactive”.

As to `COc1cc(Nc2nc3c(s2)CCCC3c2ccc(F)cc2)ccc1-n1cnc(C)c1` (centres undefined), the Potency was 20.6 µM (active).

Take `CC(C)S(=O)(=O)NC[C@H](C)c1ccc(NC(=O)c2cc(F)cc(F)c2)cc1`: the Potency entry is “inactive”.

In the case of `CN(C)CCn1cc(S(=O)(=O)c2cccc(F)c2)c2cccnc21`, the Potency result was “inactive”.

Consider `CC(=O)N1CCN(Cc2ccc([C@H](C)Nc3nccc(N4C(=O)OC[C@@H]4C(C)C)n3)cc2)CC1`, for which the Potency result is “inactive”.

For `COC(=O)c1ccccc1O[C@@H]1O[C@H](CO)[C@@H](O)[C@H](O)[C@H]1O[C@@H]1O[C@@H](C)[C@H](O)[C@@H](O)[C@H]1O`, the Potency result was “inactive”.

As for `C[C@@H]1C[C@@H]2O[C@H]2/C=C\C=C\C(=O)Cc2c(Cl)c(O)cc(O)c2C(=O)O1`, the Potency is 1.01 µM (active).

Consider `Cc1c[nH]c2nccc(Oc3c(F)cc(Nc4cc(Cl)nc(N)n4)cc3F)c12`, for which the Potency was 1.3 µM (active).

`CC1(C)CC(NC(=O)C(=O)Nc2ccc(Br)cc2)CC(C)(C)N1`: the Potency entry was “inactive”.

As to `CC(C)C[C@H](CC(=O)NO)C(=O)N[C@@H](Cc1ccc2ccccc2c1)C(=O)N[C@@H](C)C(=O)NCCN`, the Potency entry was “inactive”.

Regarding `COC(=O)[C@@H](O)[C@H]1[C@@]2(C)CC3(O)[C@@H](C(=O)[C@H]2O)[C@]24O[C@]25CC(=O)O[C@@H](c2ccoc2)[C@]5(C)CCC4[C@]13C` (some centres undefined), the Potency entry is “inactive”.

As for `C/C=C/c1ccc2c(c1)[C@@H](C)[C@H](c1ccc(O)cc1)O2`, the Potency result is “inactive”.

With `O=C1OCC(c2ccccc2)=C1Cc1ccccc1`, the Potency entry is “inactive”.

In the case of `COCCN1CCN(Cc2ccc(-c3n[nH]c4c3C(=O)c3c(NC(=O)NN5CCOCC5)cccc3-4)cc2)CC1`, the Potency is 2.59 µM (active).

For `CCCNc1ccc2ncc(-c3ccc4[nH]ncc4c3)n2n1`, the Potency was 3.66 µM (active).

Turning to `CC1OC(OC2C(CO)OC(OCC3OC(OC(=O)C45CCC(C)(C)CC4C4=CCC6C7(C)CCC(OC8OC(CO)C(O)C(OC9OC(CO)C(O)C(O)C9O)C8O)C(C)(C)C7CCC6(C)C4(C)CC5)C(O)C(O)C3O)C(O)C2O)C(O)C(O)C1OC1OC(CO)C(O)C(O)C1O` (centres undefined), the activity change, negative = cytotoxicity is 9.79% [at 9.29 µM].

Consider `C=C[C@]1(C)C[C@H](O)[C@@H]2[C@H](OC(=O)[C@@H]2C)C1/C(C)=C/O[C@@H]1O[C@H](CO)[C@@H](O)[C@H](O)[C@H]1O` (some centres undefined), for which the Potency entry is “inactive”.

For `CC1OC(OC2C(OC3C(O[C@H]4CC[C@@]5(C)C(CC[C@]6(C)C5C(=O)C=C5C7CC(C)(C)CC(O)[C@]7(C)CC[C@]56C)C4(C)C)OC(C(=O)O)C(O)C3O)OCC(O)C2O)C(O)C(O)C1O` (some centres undefined), the activity change, negative = cytotoxicity is 7.36% [at 9.29 µM].

As for `COc1cc(/C=C/C(=O)O[C@H]2[C@H](O)[C@@H](CO)O[C@@]2(CO)O[C@H]2O[C@H](CO)[C@@H](O)[C@H](O)[C@H]2O)ccc1O`, the Potency result was “inactive”.

In the case of `CC1=CC(=O)C(=C(C)C)CC2C1CCC2(C)O` (centres undefined), the Potency entry is “inactive”.

In the case of `NC1CCC(Nc2cc(-c3cccc(NCc4cccc(F)c4)n3)c(Cl)cn2)CC1` (centres undefined), the Potency was 1.16 µM (active).

With `COC(=O)C1=CO[C@@H](O[C@@H]2O[C@H](CO)[C@@H](O)[C@H](O)[C@H]2O)[C@@H]2[C@@](C)(O)[C@@H](OC(=O)/C=C/c3ccc(O)cc3)C[C@]12O`, the Potency result was “inactive”.

Take `C[C@@H]1O[C@@H](O[C@@H]2[C@@H](O)[C@@H](O[C@]3(CO)O[C@H](CO)[C@@H](O)[C@@H]3OC(=O)/C=C/c3ccc(O)cc3)O[C@H](CO)[C@H]2OC(=O)/C=C/c2ccc(O)cc2)[C@H](O)[C@H](O)[C@H]1O[C@@H]1O[C@@H](C)[C@H](O[C@@H]2OC[C@](O)(CO)[C@H]2O)[C@@H](O)[C@H]1O`: the activity change, negative = cytotoxicity was 9.01% [at 9.29 µM].

In the case of `CC(C)[C@H]1CC[C@@]2(O)COC(=O)[C@H]2[C@@H]1/C=C(\CO)C(=O)O`, the Potency entry is “inactive”.

For the compound `CC1NC(=O)CCCNC(=O)C(Cc2c[nH]c3ccccc23)NC(=O)C(C)NC(=O)C(C(C)C)NC(=O)C(C(C)c2ccccc2)NC(=O)C(C(C)C)NC1=O` (stereo not drawn) (cyclo([GABA]AV[ξPhe(βξ-Me)]VAW); configuration not given here), the Potency result was “inactive”.

As for `COC(=O)N(C)c1c(N)nc(-c2nn(Cc3ccccc3F)c3ncccc23)nc1N`, the Potency entry is “inactive”.

`COC(=O)c1ccc(OC(CO)C(O)c2ccc(O)c(OC)c2)c(OC)c1` (centres undefined): the Potency result is “inactive”.
